Laboratory results reported in PubChem BioAssay (Tox21).
Inconclusive results are not listed. The source made the active and inactive calls. Unless noted, calls follow the shape of the dose curve; as a rule, active = well fitted curve in the direction sought with a large enough effect in the repeat runs; inconclusive = weak or mixed curves; inactive = no such curve, though single readings can be large; an effect the other way counts as inactive or inconclusive.

What was measured:
[1] = molecular target: Peroxisome proliferator-activated receptor delta (Homo sapiens) (UniProt Q03181); experiment: qHTS assay to identify small molecule agonists of the peroxisome proliferator-activated receptor delta (PPARd) signaling pathway (AID 743212; calls by dose curve)
How it was run: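 Cells expressing a UAS-driven beta-lactamase reporter (PPARd-bla HEK293H) were given test compounds after a 5 h settle and kept at 37 C. Reporter activity was then measured as FRET fluorescence using LiveBLAzer B/G substrate.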

[2] = qHTS assay to identify small molecule antagonists of the peroxisome proliferator-activated receptor delta (PPARd) signaling pathway - cell viability counter screen (AID 743213); also: nearly all actives have a fitted effect of over 50% in size
How it was run: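 In this counter screen, HEK293H cells carrying a UAS-beta-lactamase reporter are co-treated with test compounds and 300 nM L165041 (final) for 17 h at 37 C; cell viability is quantified by CellTiter-Glo luminescence.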

[3] = molecular target: Peroxisome proliferator-activated receptor delta (Homo sapiens) (UniProt Q03181); experiment: qHTS assay to identify small molecule antagonists of the peroxisome proliferator-activated receptor delta (PPARd) signaling pathway (AID 743215; active = well fitted inhibition curve with a large enough effect in the signal ratio in the repeat runs, not every such curve was filed as active; the % refers to the signal ratio;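 also: cells stimulated with agonist L165041 at 300 nM final during compound exposure; series mostly up to about 62 µM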)
How it was run: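 Screen format: qHTS, antagonist mode. HEK293H PPARd-bla cells received compound and 300 nM L165041 (final), 17 h, 37 C. Beta-lactamase detected via FRET substrate fluorescence, 2 h, room temperature.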

[4] = molecular target: Bile acid receptor (Homo sapiens) (UniProt Q96RI1); experiment: qHTS assay to identify small molecule antagonists of the farnesoid-X-receptor (FXR) signaling pathway (AID 743217; active = well fitted inhibition curve with a large enough effect in the signal ratio in the repeat runs, not every such curve was filed as active; the % refers to the signal ratio)
How it was run: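 Quantitative HTS, beta-lactamase reporter format: FXR-UAS-bla HEK 293T cells co-treated 16 h at 37 °C with compounds and 50 uM final chenodeoxycholic acid, then read by B/G FRET fluorescence.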

[5] = qHTS assay to identify small molecule agonists of the farnesoid-X-receptor (FXR) signaling pathway - cell viability counter screen (AID 743218); also: nearly all actives have a fitted effect of over 45% in size
How it was run: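 Same-well cytotoxicity check on FXR-UAS-bla HEK 293T cells: 5 h attachment, 16 h compound at 37 C, CellTiter-Glo luminescence read at room temperature after 30 min.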

[6] = qHTS assay to identify small molecule antagonists of the farnesoid-X-receptor (FXR) signaling pathway - cell viability counter screen (AID 743221; active = well fitted cell-killing curve with a large enough effect in the repeat runs, not every such curve was filed as active; also: nearly all actives have a fitted effect of over 50% in size)
How it was run: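 After a 5 h settling period, FXR-bla HEK 293T cells receive compound and chenodeoxycholic acid (50 uM final) and incubate 16 h at 37 C; CellTiter-Glo luminescence, read after 30 min at room temperature, reports cell viability.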

[7] = molecular target: Vitamin D3 receptor (Homo sapiens) (UniProt P11473); experiment: qHTS assay to identify small molecule agonists of the vitamin D receptor (VDR) signaling pathway (AID 743222; calls by dose curve)
How it was run: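 Using LiveBLAzer B/G FRET detection, agonism was scored in VDR-bla cells exposed overnight (16 h, 37C) to DMSO-dissolved compounds; substrate incubation was 2 h at room temperature.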

[8] = molecular target: Vitamin D3 receptor (Homo sapiens) (UniProt P11473); experiment: qHTS assay to identify small molecule antagonists of the vitamin D receptor (VDR) signaling pathway (AID 743223; active = well fitted inhibition curve with a large enough effect in the signal ratio in the repeat runs, not every such curve was filed as active; the % refers to the signal ratio)
How it was run: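 Reporter line VDR-bla; stimulus 1alpha,25-(OH)2 vitamin D3, 3 nM final; compound co-addition, 16 h 37C/5% CO2; LiveBLAzer B/G substrate 2 h RT; fluorescence intensity.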

[9] = qHTS assay to identify small molecule agonists of the vitamin D receptor (VDR) signaling pathway - cell viability counter screen (AID 743224); also: series mostly up to about 63 µM; nearly all actives have a fitted effect of over 50% in size
How it was run: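 Counter screen for cytotoxicity: VDR-bla cells at 2,000 cells/well, 16 h compound exposure, then CellTiter-Glo luminescence after the beta-lactamase measurement.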

[10] = molecular target: Bile acid receptor (Homo sapiens) (UniProt Q96RI1); experiment: qHTS assay to identify small molecule agonists of the farnesoid-X-receptor (FXR) signaling pathway (AID 743220; active = well fitted activation curve with a large enough effect in the signal ratio in the repeat runs, not every such curve was filed as active; the % refers to the signal ratio)
How it was run: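 FXR-UAS-bla HEK 293T cells carrying a UAS-driven beta-lactamase reporter were plated for 5 h at 37C/5% CO2, then exposed to DMSO-dissolved Tox21 10K compounds for 16 h at 37C. A LiveBLAzer B/G FRET substrate was loaded for 2 h at room temperature before fluorescence reading.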
% is scaled to controls: 0 for no effect and ±100 for the full control effect.

Chain of Peroxisome proliferator-activated receptor delta (Homo sapiens) (Q03181 whole entry, looked up): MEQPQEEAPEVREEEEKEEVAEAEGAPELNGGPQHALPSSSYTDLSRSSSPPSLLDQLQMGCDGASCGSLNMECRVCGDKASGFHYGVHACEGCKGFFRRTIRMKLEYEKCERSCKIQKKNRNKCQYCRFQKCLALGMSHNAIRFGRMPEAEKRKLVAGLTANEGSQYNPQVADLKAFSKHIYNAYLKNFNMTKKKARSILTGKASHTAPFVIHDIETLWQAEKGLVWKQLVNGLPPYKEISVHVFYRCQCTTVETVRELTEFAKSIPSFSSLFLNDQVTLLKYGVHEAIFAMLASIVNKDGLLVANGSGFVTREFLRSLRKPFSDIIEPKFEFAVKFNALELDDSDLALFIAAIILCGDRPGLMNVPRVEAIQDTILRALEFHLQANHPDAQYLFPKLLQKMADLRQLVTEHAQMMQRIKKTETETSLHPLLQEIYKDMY
Chain of Bile acid receptor (Homo sapiens) (Q96RI1 whole entry, looked up): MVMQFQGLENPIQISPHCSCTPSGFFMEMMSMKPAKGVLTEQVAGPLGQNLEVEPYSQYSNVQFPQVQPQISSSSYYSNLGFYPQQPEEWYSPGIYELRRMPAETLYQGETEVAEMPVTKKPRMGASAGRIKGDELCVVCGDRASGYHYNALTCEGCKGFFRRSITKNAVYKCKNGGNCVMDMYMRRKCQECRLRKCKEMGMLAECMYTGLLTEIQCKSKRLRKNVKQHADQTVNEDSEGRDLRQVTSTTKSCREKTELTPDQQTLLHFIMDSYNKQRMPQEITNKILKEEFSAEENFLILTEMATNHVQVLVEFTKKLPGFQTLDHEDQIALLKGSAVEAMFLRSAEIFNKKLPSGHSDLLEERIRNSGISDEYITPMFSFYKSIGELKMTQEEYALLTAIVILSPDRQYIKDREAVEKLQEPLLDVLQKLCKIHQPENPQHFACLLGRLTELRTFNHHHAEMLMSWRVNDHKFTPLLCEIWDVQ
Chain of Vitamin D3 receptor (Homo sapiens) (P11473 whole entry, looked up): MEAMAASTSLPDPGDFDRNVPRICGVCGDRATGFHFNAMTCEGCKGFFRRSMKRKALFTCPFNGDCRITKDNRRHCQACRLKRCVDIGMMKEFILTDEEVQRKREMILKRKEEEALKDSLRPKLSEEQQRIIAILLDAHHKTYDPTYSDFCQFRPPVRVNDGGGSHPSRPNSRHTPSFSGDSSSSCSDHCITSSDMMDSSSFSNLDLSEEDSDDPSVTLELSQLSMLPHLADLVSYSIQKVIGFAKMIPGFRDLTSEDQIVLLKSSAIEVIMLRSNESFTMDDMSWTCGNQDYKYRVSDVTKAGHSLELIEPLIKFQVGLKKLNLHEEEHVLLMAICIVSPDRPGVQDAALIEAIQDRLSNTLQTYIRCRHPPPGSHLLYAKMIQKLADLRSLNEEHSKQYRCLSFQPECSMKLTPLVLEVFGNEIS

Cc1nc([N+](=O)[O-])cn1-c1ccc([N+](=O)[O-])cc1
inactive: outcome [1] | outcome [2] | outcome [3] | outcome [4] | Potency [5] | outcome [6] | outcome [7] | outcome [8] | outcome [9]

Cc1cccc(NC(=S)N(C)C)c1
inactive: outcome [1] | outcome [2] | outcome [3] | outcome [4] | Potency [5] | outcome [6] | outcome [7] | outcome [8] | outcome [9]

O=P(O)(O)OCC(O)CO (configuration not stated)
inactive: outcome [1] | outcome [2] | outcome [3] | outcome [4] | Potency [5] | outcome [9]

CCN(CCC#N)c1ccccc1
inactive: outcome [1] | outcome [2] | outcome [3] | outcome [4] | Potency [5] | outcome [6] | outcome [7] | outcome [9]

O=C(Oc1ccccc1C(=O)O)c1ccccc1O
inactive: outcome [1] | outcome [2] | outcome [3] | outcome [4] | Potency [5] | outcome [10] | outcome [6] | outcome [7] | outcome [8] | outcome [9]

Cc1cc(O)c2c(c1)C(=O)c1cccc(O)c1C2=O
inactive: outcome [1] | outcome [2] | outcome [3] | outcome [4] | Potency [5] | outcome [6] | outcome [7] | outcome [9]

CC(=O)c1ccc(OCC(=O)N2CCCCC2)cc1
inactive: outcome [1] | outcome [2] | outcome [3] | outcome [4] | Potency [5] | outcome [6] | outcome [7] | outcome [8] | outcome [9]

COc1cc([N+](=O)[O-])ccc1N
inactive: outcome [1] | outcome [2] | outcome [3] | outcome [4] | outcome [10] | outcome [6] | outcome [7]

O=C(O)c1ccccc1C(=O)OCc1ccccc1
inactive: outcome [1] | outcome [2] | outcome [3] | outcome [4] | Potency [5] | outcome [9]

CCC1COC(=O)O1 (configuration not stated)
inactive: outcome [1] | outcome [2] | outcome [3] | outcome [4] | Potency [5] | outcome [10] | outcome [6] | outcome [7] | outcome [8] | outcome [9]

CN(C1CCCCC1)S(=O)(=O)c1ccccc1N
inactive: outcome [1] | outcome [2] | outcome [3] | outcome [4] | Potency [5] | outcome [6] | outcome [7] | outcome [9]

CCOC(=O)C(=O)c1csc(NC=O)n1
inactive: outcome [1] | outcome [2] | outcome [3] | outcome [4] | outcome [10] | outcome [6] | outcome [7] | outcome [8] | outcome [9]

CC(=O)OC(C)(C)Cc1ccccc1
inactive: outcome [1] | outcome [2] | outcome [3] | outcome [4] | Potency [5] | outcome [6] | outcome [7] | outcome [8] | outcome [9]

CC(C)COC(=O)CCCCC(=O)OCC(C)C
inactive: outcome [1] | outcome [2] | outcome [3] | outcome [4] | Potency [5] | outcome [10] | outcome [6] | outcome [7] | outcome [9]

CCN(CCO)c1cccc(C)c1
inactive: outcome [1] | outcome [2] | outcome [3] | outcome [4] | Potency [5] | outcome [10] | outcome [9]

O=C(O)C(=O)Nc1cccc(-c2nn[nH]n2)c1
inactive: outcome [1] | outcome [2] | outcome [3] | outcome [4] | Potency [5] | outcome [10] | outcome [6] | outcome [7] | outcome [8] | outcome [9]

COc1cc2c(Nc3ccc(Br)cc3F)ncnc2cc1OCC1CCN(C)CC1
inactive: outcome [1] | outcome [2] | outcome [3] | outcome [4] | Potency [5] | outcome [10] | outcome [6] | outcome [9]

O=C(O)Cc1cccc(-c2cc(CCCCCCc3ccc(O[C@H]4O[C@H](CO)[C@@H](O)[C@H](O)[C@@H]4O)c(-c4cccc(CC(=O)O)c4)c3)ccc2O[C@H]2O[C@H](CO)[C@@H](O)[C@H](O)[C@@H]2O)c1
inactive: activation [1] -0.0045% [at 0.55 µM] | viability change, negative = cytotoxic [2] 9.66% [at 0.575 µM] | ratio activity, negative = inhibition [3] -1.95% [at 0.575 µM] | activity change, negative = inhibition [4] -1.58% [at 0.55 µM] | viability change, negative = cytotoxic [5] 5.41% [at 0.55 µM] | activation [10] 5.49% [at 0.55 µM] | activity change, negative = cytotoxicity [6] 0.163% [at 0.55 µM] | activity change, negative = cytotoxicity [9] -3.17% [at 0.55 µM]

CCc1nccnc1C
inactive: outcome [1] | outcome [2] | outcome [3] | outcome [4] | Potency [5] | outcome [10] | outcome [6] | outcome [7] | outcome [9]

CC(=O)OCCCc1ccccc1
inactive: outcome [1] | outcome [2] | outcome [3] | outcome [4] | outcome [10] | outcome [6] | outcome [9]

C=COCCOCCOC=C
inactive: outcome [1] | outcome [2] | outcome [3] | outcome [4] | Potency [5] | outcome [6] | outcome [7] | outcome [9]

CCOC(=O)CC#N
inactive: outcome [1] | outcome [2] | outcome [3] | outcome [4] | Potency [5] | outcome [6] | outcome [9]

CCCCCC1CCCC(=O)O1 (configuration not stated)
inactive: outcome [1] | outcome [2] | outcome [3] | outcome [4] | Potency [5] | outcome [10] | outcome [6] | outcome [7] | outcome [8] | outcome [9]

Nc1ccc(/C=C/c2ccc(N)cc2S(=O)(=O)O)c(S(=O)(=O)O)c1
inactive: activation [1] -0.496% [at 0.55 µM] | viability change, negative = cytotoxic [2] -6.12% [at 0.575 µM] | ratio activity, negative = inhibition [3] -1.73% [at 0.575 µM] | activity change, negative = inhibition [4] 3.76% [at 0.55 µM] | viability change, negative = cytotoxic [5] 14.9% [at 0.55 µM] | activation [10] 1.54% [at 0.55 µM] | activity change, negative = cytotoxicity [6] 5.38% [at 0.55 µM] | activation [7] 1.93% [at 0.554 µM] | activity change, negative = cytotoxicity [9] 8.54% [at 0.55 µM]

O=C1c2ccccc2-c2ccccc21
inactive: outcome [1] | outcome [2] | outcome [3] | outcome [4] | Potency [5] | outcome [10] | outcome [6] | outcome [9]

C/C=C(\C)C(=O)OCC/C=C\CC
inactive: outcome [1] | outcome [2] | outcome [3] | outcome [4] | Potency [5] | outcome [10] | outcome [6] | outcome [7] | outcome [9]
